# Results as given in PubChem BioAssay (NCATS).
# Records with an inconclusive call do not appear. Where a call stands in place of a potency, no number is given. Values without a mark were called inactive. Activity calls are given as the source filed them. The call rests on the fitted dose curve; in most records, active means well fitted curve in the direction sought with a large enough effect; inconclusive means small, poorly fitted or top-dose-only effect, or another doubt; inactive means no such curve, though single readings can be large; an effect the other way counts as inactive or inconclusive.
# Tests used:
# [1] = qHTS for Inhibitors of Plasmodium falciparum (GB4) proliferation (AID 504315); further: nearly all actives have a fitted effect of over 50% in size; further: potency means the concentration at half of the fitted maximal effect
# Summary of the method: (§1)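 Parasite growth measured as SYBR Green DNA fluorescence (ex 485, em 535 nm) after overnight lysis following 72 h culture at 37 °C, 0.3% parasitemia, 2.5% hematocrit. Values normalized against DMSO and 0.29 uM artemisinin controls, with plate-stack correction.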
# [2] = qHTS for Inhibitors of Plasmodium falciparum (7G8) proliferation (AID 504316); further: nearly all actives have a fitted effect of over 65% in size; further: potency means the concentration at half of the fitted maximal effect; on activity change, negative = inhibition: series mostly up to about 6.7 µM
# Summary of the method: as §1
# [3] = qHTS for Inhibitors of Plasmodium falciparum (CP250) proliferation (AID 504320)
# Summary of the method: as §1
# [4] = qHTS for Inhibitors of Plasmodium falciparum (HB3) proliferation (AID 504318); further: nearly all actives have a fitted effect of over 60% in size; further: potency means the concentration at half of the fitted maximal effect
# Summary of the method: as §1
# [5] = molecular target: Cytochrome P450 2C9 (Homo sapiens) (UniProt P11712); assay: qHTS Assay for Inhibitors and Substrates of Cytochrome P450 2C9 (AID 883); further: nearly all actives have a fitted effect of over 60% in size
# Summary of the method: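 Luminescent read-out of deoxyluciferin hydroxylation, normalized to 57uM sulphaphenazole (AC100). Reaction: 10nM enzyme, 100uM Luciferin-H (equal to KM), 25mM KPO4, 10 min compound preincubation, then 60 min with NADPH regeneration, both at 37C.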
# [6] = molecular target: Cytochrome P450 3A4 (Homo sapiens) (UniProt P08684); assay: qHTS Assay for Inhibitors and Substrates of Cytochrome P450 3A4 (AID 884); further: series mostly up to about 57 µM; nearly all actives have a fitted effect of over 50% in size
# Summary of the method: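 Luminescent readout of luciferin produced by CYP3A4 (20 nM) dealkylation of Luciferin-PPXE, 25 uM (its KM). NADPH-driven reaction ran 60 min at RT after 10 min compound preincubation; data scaled to 57 uM ketoconazole as 100% inhibition.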
# [7] = molecular target: Cytochrome P450 2D6 (Homo sapiens) (UniProt P10635); assay: qHTS Assay for Inhibitors and Substrates of Cytochrome P450 2D6 (AID 891);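 further: luciferin methyl ether substrate demethylated by CYP2D6 with NADPH regeneration; nearly all actives have a fitted effect of over 60% in size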
# Summary of the method: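 Luminescent read-out of luciferin formed by 5 nM human CYP2D6 demethylating 30 uM Luciferin-ME EGE (Km level) over 60 min at room temperature after NADPH regeneration addition. Data normalized to full inhibition by 1.43 uM quinidine.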
# [8] = molecular target: Cytochrome P450 2C19 (Homo sapiens) (UniProt P33261); assay: qHTS Assay for Inhibitors and Substrates of Cytochrome P450 2C19 (AID 899); further: nearly all actives have a fitted effect of over 60% in size
# Summary of the method: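 Luminescence readout of luciferin formed from 10uM Luciferin-H EGE (KM level) by 5 nM CYP2C19 in 50mM KPO4. 60 min NADPH-driven reaction at 37C after 10 min compound preincubation; data scaled to 57uM ketoconazole inhibition.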
# Cytochrome P450 2C9 (Homo sapiens), sequence (P11712 whole entry, looked up): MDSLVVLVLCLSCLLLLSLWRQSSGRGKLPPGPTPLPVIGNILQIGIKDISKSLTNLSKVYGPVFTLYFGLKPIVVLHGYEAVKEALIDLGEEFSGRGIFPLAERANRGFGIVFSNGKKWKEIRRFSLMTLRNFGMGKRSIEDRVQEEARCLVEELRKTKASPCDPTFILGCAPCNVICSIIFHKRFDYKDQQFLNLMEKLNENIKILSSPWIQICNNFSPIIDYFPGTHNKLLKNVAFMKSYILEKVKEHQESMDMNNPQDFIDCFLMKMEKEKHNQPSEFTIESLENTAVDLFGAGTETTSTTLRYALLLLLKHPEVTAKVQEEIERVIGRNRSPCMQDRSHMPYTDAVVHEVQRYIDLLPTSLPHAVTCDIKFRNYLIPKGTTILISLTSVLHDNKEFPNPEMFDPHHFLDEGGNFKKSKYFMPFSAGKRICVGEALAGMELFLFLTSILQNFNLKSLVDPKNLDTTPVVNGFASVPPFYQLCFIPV
# Cytochrome P450 2D6 (Homo sapiens), sequence (P10635 whole entry, looked up): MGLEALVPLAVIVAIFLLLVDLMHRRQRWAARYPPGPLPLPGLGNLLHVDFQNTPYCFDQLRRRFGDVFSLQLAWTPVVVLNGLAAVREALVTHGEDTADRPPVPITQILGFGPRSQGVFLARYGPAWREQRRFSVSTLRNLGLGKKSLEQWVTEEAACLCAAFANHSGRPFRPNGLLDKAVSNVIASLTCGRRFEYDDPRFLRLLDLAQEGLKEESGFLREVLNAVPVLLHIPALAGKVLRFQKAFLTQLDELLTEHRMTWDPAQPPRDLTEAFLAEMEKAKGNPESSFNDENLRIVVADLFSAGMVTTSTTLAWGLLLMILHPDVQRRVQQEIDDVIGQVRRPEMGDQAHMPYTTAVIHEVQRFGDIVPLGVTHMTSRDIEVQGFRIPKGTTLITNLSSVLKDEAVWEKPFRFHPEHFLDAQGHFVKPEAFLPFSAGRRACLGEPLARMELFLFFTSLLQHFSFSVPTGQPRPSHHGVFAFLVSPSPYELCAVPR
# Cytochrome P450 2C19 (Homo sapiens), sequence (P33261 whole entry, looked up): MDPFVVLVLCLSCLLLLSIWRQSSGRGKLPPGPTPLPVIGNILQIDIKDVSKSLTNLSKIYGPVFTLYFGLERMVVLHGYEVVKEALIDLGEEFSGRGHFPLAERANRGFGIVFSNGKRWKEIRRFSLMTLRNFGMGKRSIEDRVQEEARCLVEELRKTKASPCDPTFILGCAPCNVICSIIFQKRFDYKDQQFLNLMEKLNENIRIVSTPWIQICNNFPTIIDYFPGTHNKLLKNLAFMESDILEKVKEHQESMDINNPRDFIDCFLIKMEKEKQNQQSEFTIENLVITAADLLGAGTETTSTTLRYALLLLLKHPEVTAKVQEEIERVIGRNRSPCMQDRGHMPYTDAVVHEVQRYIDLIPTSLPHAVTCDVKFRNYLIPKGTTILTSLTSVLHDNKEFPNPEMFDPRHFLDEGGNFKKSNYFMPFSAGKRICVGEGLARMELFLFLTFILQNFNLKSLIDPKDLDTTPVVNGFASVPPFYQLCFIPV
# Cytochrome P450 3A4 (Homo sapiens), sequence (P08684 whole entry, looked up): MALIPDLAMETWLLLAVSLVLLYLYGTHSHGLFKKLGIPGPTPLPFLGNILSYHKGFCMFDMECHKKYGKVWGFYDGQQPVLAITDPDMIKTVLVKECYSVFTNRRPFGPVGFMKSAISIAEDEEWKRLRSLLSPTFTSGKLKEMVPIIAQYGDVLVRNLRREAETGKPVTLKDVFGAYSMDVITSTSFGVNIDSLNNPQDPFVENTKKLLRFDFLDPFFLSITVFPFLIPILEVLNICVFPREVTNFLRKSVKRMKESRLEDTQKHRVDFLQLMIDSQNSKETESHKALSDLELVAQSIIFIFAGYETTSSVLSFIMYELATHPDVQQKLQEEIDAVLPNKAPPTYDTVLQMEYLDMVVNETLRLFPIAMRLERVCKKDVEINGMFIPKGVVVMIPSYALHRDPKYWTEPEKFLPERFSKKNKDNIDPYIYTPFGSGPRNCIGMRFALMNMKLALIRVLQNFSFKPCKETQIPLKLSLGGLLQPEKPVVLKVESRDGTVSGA
smiles,measurement,setting,value
CC1=C2[C@H](O)[C@H]([C@@H](C)C(=O)NCCC(C)C)CC[C@@]2(C)C=CC1=O,Potency,[1],inactive
same,Potency,[2],inactive
same,Potency,[3],inactive
COC(=O)N[C@H](c1ccccc1)C(C(=O)OC)C(=O)OC,Potency,[1],1510 nM (active)
same,Potency,[2],1900 nM (active)
same,Potency,[4],1900 nM (active)
same,Potency,[3],inactive
c1ccc(CCc2nc(-c3ccccc3)oc2NC2CCCCC2)cc1,Potency,[1],inactive
same,Potency,[4],inactive
CC(C)(C)OC(=O)C1=NOC2(C=CC(=O)C=C2)C1,"activity change, negative = inhibition",[5],-5.68% [at 11.4 µM]
same,"activity change, negative = inhibition",[6],-24.2% [at 11.4 µM]
same,"activity change, negative = inhibition",[7],-10.1% [at 11.4 µM]
same,"activity, negative = inhibition",[8],0.0773% [at 11.4 µM]
same,Potency,[4],inactive
same,Potency,[3],inactive
O=C(NC(CC1=CCCCC1)c1ccccc1)C(F)(F)F (configuration not stated),Potency,[1],inactive
same,Potency,[2],inactive
same,Potency,[4],inactive
same,Potency,[3],inactive
CCc1cc2c(nc1CC)CCN(CCC(C)=NOC[C@@H](O)COCc1ccco1)C2,Potency,[1],inactive
same,Potency,[2],1510 nM (active)
same,Potency,[3],inactive
COC(=O)c1ccc(CN2C(=O)[C@]3(O[C@H](C)CC4=CCCC43)c3c(Br)cccc32)cc1 (some centres not stated),Potency,[1],inactive
same,Potency,[3],inactive
COC(=O)C1=C(C)N(Cc2ccccc2)C(=NCC(C)C)NC1c1ccc(Br)cc1 (configuration not stated),Potency,[3],inactive
FC(F)(F)c1cc(NC(=S)Nc2ccc3ccccc3c2)cc(C(F)(F)F)c1,Potency,[4],2130 nM (active)
COc1ccc(O[C@H]2C=C[C@@H](c3ccccc3)O[C@H]2COC(=O)CCC(C)=NOC[C@@H](C)[C@H](OCc2ccccc2)C(C)C)cc1,Potency,[2],1900 nM (active)
CC1=C[C@@H](COCc2ccccc2)O[C@@]2(C1)C(=O)Nc1cccc(Br)c12,Potency,[1],inactive
same,Potency,[3],inactive
CCN1C(=NCc2ccccc2)N[C@@H](CCc2ccccc2)[C@H](C(=O)OC)[C@H]1C,Potency,[1],inactive
same,Potency,[2],inactive
same,Potency,[4],inactive
same,Potency,[3],inactive
CC(=O)C1=C(C)N(Cc2ccccc2)C(=O)NC1CCc1ccccc1 (configuration not stated),Potency,[1],inactive
same,Potency,[4],inactive
same,Potency,[3],inactive
CC#CCC1(C(=O)OC)C(=O)NC[C@H]1c1ccccc1 (some centres not stated),Potency,[1],inactive
same,Potency,[4],inactive
same,Potency,[3],inactive
C=C(C)C(O)C=Cc1ccc(C(F)(F)F)cc1 (configuration not stated),Potency,[1],inactive
same,Potency,[4],inactive
same,Potency,[3],inactive
C=CCN1C(=O)[C@]2(O[C@H](C)CC3=CCCC32)c2c(Br)cccc21 (some centres not stated),Potency,[1],inactive
same,Potency,[2],inactive
same,Potency,[3],inactive
C=CCOC(=O)C1(C(NC(=O)OC)c2ccccc2)C(=O)Cc2ccccc21 (configuration not stated),Potency,[1],inactive
same,Potency,[3],inactive
C=CCOCCC=C1c2ccccc2[C@@H](OC)[C@@H]1C,Potency,[2],1510 nM (active)
same,Potency,[3],inactive
CC#CCN1c2ccccc2[C@]23CCC(=O)N(Cc4ccco4)C2=NC(C(=O)OC)=C(C(=O)OC)[C@H]13,Potency,[2],1690 nM (active)
CC(C)=CCN1C(=O)[C@]2(OCCC=C[C@H]2C)c2c(Br)cccc21,Potency,[1],inactive
same,Potency,[2],inactive
same,Potency,[4],inactive
same,Potency,[3],inactive
CC(=O)OC[C@H]1O[C@H](CCON=C(C)CCC(=O)OC[C@H]2O[C@H](C#Cc3ccccc3)C=C[C@H]2Oc2ccc(C)cc2)C=C[C@H]1OC(C)=O,Potency,[2],inactive
same,Potency,[4],inactive
same,Potency,[3],inactive
